Experimental data published in PubChem BioAssay (NCI).
The panel holds about 83,000 compounds, 20% with a hit somewhere; the sample as a whole holds those more often.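 The test compound was applied at a single concentration to cells in 96-well plates for 48 hours, and percent growth was recorded.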 Activity calls are given as the source filed them. Rule for the calls: active = growth percent below 10; inactive = the rest.

Test system: HL-60(TB) leukemia
Assay: NCI-60 one-dose screen, 48 h (100 = growth as untreated, 0 = no growth, -100 = all killed)
Conditions: 10 µM unless noted

**Q.** `O=S(=O)(NCCNc1nccc(-n2cnc3ccccc32)n1)c1ccc(C(F)(F)F)cc1` was tested. Which growth did it give?
**A.** Its growth is 73.8% (inactive).

**Q.** Which growth does the source give for `FC(F)(F)c1cc(Br)cc(-c2cc(-c3ccc4c(c3)OCCO4)[nH]n2)c1` here?
**A.** The growth was 6.8% (active).

**Q.** How did the growth turn out when `C#Cc1nc(C2=C(C)C(OC(=O)CCC(=O)O)CC2)cs1` (stereo not given) was run?
**A.** Its growth is 101% (inactive).

**Q.** `COc1ccc(Cc2nn(CC(=O)N/N=C/c3ccc(Cl)cc3)c(=O)c3c(C)noc23)cc1` was tested. Which growth did it give?
**A.** Its growth is 101% (inactive).

**Q.** How did the growth turn out when `CCOC(=O)c1ccc(NC2=CC(=O)C(C)=C(C)C2=O)cc1` was run?
**A.** Its growth is 53% (inactive).

**Q.** Which growth does the source give for `Clc1ccc2oc3c(NCCCn4ccnc4)c4ccccc4nc3c2c1` here?
**A.** Its growth is 29% (inactive).

**Q.** Which growth does the source give for `COc1cc(/C=N/n2cnc3oc(-c4ccccc4)cc3c2=N)cc(CN2CCN(C)CC2)c1O` here?
**A.** The growth was 110% (inactive).

**Q.** How did the growth turn out when `C=C(C=O)[C@@H]1CC[C@]2(CO)CC[C@]3(C)[C@H](CC[C@@H]4[C@@]5(C)CCCNC(C)(C)[C@@H]5CC[C@]43C)[C@@H]12` was run?
**A.** The growth was -10.2% (active).

**Q.** For `CN1CCN(Cc2ccc(NC(=O)c3cncc(C#Cc4cnc5ccc(OCCCS(C)(=O)=O)nn45)c3)cc2C(F)(F)F)CC1`, which growth is on record?
**A.** Its growth is -6.31% (active).

**Q.** For `O=S(=O)(Nc1ccc2c(c1)OC(F)(F)O2)c1ccc(-c2cnc(C3CC3)o2)cc1`, which growth is on record?
**A.** Its growth is 3.85% (active).

**Q.** For `O=C(CSc1nc2ccccc2c(=O)n1-c1ccccc1)Nc1ccc(S(=O)(=O)Nc2nccs2)cc1`, which growth is on record?
**A.** Its growth is 78.7% (inactive).

**Q.** Which growth does the source give for `CS(=O)(=O)c1ccc(-c2nc3ccccn3c2/C=N/Nc2nc(-c3ccc(Br)cc3)cs2)cc1` here?
**A.** The growth was 107% (inactive).

**Q.** `N#Cc1nc(-c2ccccc2)oc1N1CCC(CO)C1` (stereo not given) was tested. Which growth did it give?
**A.** The growth was 107% (inactive).

**Q.** How did the growth turn out when `O=C(CSc1nc2ccccc2c(=O)n1-c1ccc(Cl)cc1)N/N=C/c1ccc(Oc2ccc(Cl)cc2)cc1` was run?
**A.** The growth was 111% (inactive).

**Q.** Which growth does the source give for `CN1CCN(c2ccc(C(=O)/C=C/c3ccc(Cl)c(C(F)(F)F)c3)cc2)CC1` here?
**A.** The growth was -22.6% (active).

**Q.** For `Oc1ccc(CSc2nnc(-c3ccncc3)n2-c2ccccc2)c2cccnc12`, which growth is on record?
**A.** Its growth is 10.9% (inactive).

**Q.** Which growth does the source give for `O=C(NNc1nc2cc(F)ccc2n2cncc12)c1cnccn1` here?
**A.** Its growth is 10.8% (inactive).

**Q.** Which growth does the source give for `CCO/C=N/C1=C(C#N)C(c2ccc(F)cc2)c2sc3c(CC)cccc3c2O1` (stereo not given) here?
**A.** The growth was -19.1% (active).

**Q.** Which growth does the source give for `NS(=O)(=O)c1ccc(Nc2nc(N/N=C/C=C/c3ccccc3)nc(Nc3ccccc3)n2)cc1` here?
**A.** Its growth is 38.6% (inactive).

**Q.** How did the growth turn out when `C#C[C@]1(O)CC[C@H]2[C@@H]3CC=C4c5sc(-c6ccc(OC)cc6)nc5CC[C@]4(C)[C@H]3CC[C@@]21C` was run?
**A.** Its growth is 21.1% (inactive).

**Q.** With `Cn1cc(C2=C(c3coc4cc(Br)ccc34)C(=O)NC2=O)c2ccccc21` as the compound, how does the growth read?
**A.** Its growth is 44.5% (inactive).

**Q.** With `Oc1ccc(CSc2nnc(-c3ccc(Oc4ccccc4)cc3)n2-c2ccccc2)c2cccnc12` as the compound, how does the growth read?
**A.** Its growth is 10.1% (inactive).

**Q.** Which growth does the source give for `O=C(/C=C/c1csc(Br)n1)NO` here?
**A.** The growth was -36.2% (active).

**Q.** For `COc1ccc(CNS(=O)(=O)/N=C2\NC(=O)NC2=C(Cl)Cl)cc1`, which growth is on record?
**A.** Its growth is -11.1% (active).

**Q.** Which growth does the source give for `CCN1C(=O)N(CC)C2SC(N/N=C/c3ccccc3F)=NC21` (stereo not given) here?
**A.** The growth was 0.098% (active).

**Q.** How did the growth turn out when `CCOC(=O)c1c(NC(=O)c2ccccc2C(F)(F)F)sc2c1CCC(=O)C2` was run?
**A.** Its growth is 33.4% (inactive).

**Q.** How did the growth turn out when `O=C(COc1ccc(C2SCC(=O)N2c2ccc(F)cc2)cc1)c1ccccc1` (stereo not given) was run?
**A.** Its growth is 98.6% (inactive).

**Q.** With `CC1CCN(S(=O)(=O)c2ncsc2-c2ccccc2)CC1` as the compound, how does the growth read?
**A.** The growth was 72.3% (inactive).

**Q.** With `Cn1cc(-c2cc3ncnc(Nc4ccc(CC(=O)Nc5nc(C(C)(C)C)cs5)cc4)c3s2)cn1` as the compound, how does the growth read?
**A.** Its growth is 29.2% (inactive).

**Q.** How did the growth turn out when `CC1=CC(=O)CC(C)(C)[C@@]1(O)/C=C/C(C)=C\C(=O)O` was run?
**A.** The growth was -41.9% (active).
